Several values for one entry are separate records, joined by “and”; a condition that tells them apart may be missing. Equal values may be shown once. Inconclusive results are not listed. A call without a number means that no potency is given here. More than one record can exist for a structure, and the calls need not agree. Activity calls are given as the source filed them. Unless noted, calls come from the whole dose curve; as a rule, active = well fitted curve in the direction sought with a large enough effect in the repeat runs; inconclusive = weak or mixed curves; inactive = no such curve, though single readings can be large; an effect the other way counts as inactive or inconclusive.
Tests used:
[1] = molecular target: Thyrotropin receptor (Homo sapiens) (UniProt P16473); assay: qHTS assay to identify small molecule agonists of the thyroid stimulating hormone receptor (TSHR) signaling pathway (AID 1224843; calls by dose curve; note: nearly all actives have a fitted effect of over 45% in size)
Procedure, shortened: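 Agonist-mode screen: TSHR HEK293 cells received test chemicals for half an hour at room temperature, then HTRF cAMP detection reagents for one hour prior to fluorescence measurement. Each chemical ran as a 15-concentration series, triplicated.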

[2] = qHTS assay to identify small molecule agonists of the hypoxia (HIF-1) signaling pathway - cell viability counter screen (AID 1224844; calls by dose curve; note: nearly all actives have a fitted effect of over 50% in size)
Procedure, shortened: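 Same wells as the HIF-1 reporter screen; ME-180 cells carrying HRE-bla, 17 hr treatment at 37C; CellTiter-Glo luminescence read after 30 min at room temperature.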

[3] = qHTS assay to identify small molecule agonists of the hypoxia (HIF-1) signaling pathway (AID 1224846; active = well fitted activation curve with a large enough effect in the signal ratio in the repeat runs, not every such curve was filed as active; the % refers to the signal ratio)
Procedure, shortened: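 In ME-180 cells bearing an HRE-bla construct, 17 h treatment with DMSO-dissolved compounds at 37C was followed by CCF4-AM loading to quantify reporter induction.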

[4] = qHTS assay to identify small molecule agonists of H2AX - cell viability counter screen (AID 1224847; calls by dose curve;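 note: wild-type CHO-K1 cells; top concentration of the series differs between compounds; nearly all actives have a fitted effect of over 30% in size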)
Procedure, shortened: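 CHO-K1 cells plated overnight at 37C, then exposed 3 h at 37C to compounds at 15 concentrations (0.76% DMSO final). Viability by CellTiter-Glo luminescence after 30 min at room temperature.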

[5] = qHTS RealTime-Glo MT Cell Viability Assay in HepG2 cells - 24 hour (AID 1224867); note: nearly all actives have a fitted effect of over 50% in size
Procedure, shortened: (§1)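 HepG2 cells were seeded at 600 cells/well together with NanoLuc luciferase and a cell-permeant prosubstrate, preincubated 5 h at 37 C/5% CO2, then pin-dosed with compounds in DMSO. Nonlytic luminescence from viable cells was read at each time point.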

[6] = qHTS RealTime-Glo MT Cell Viability Assay in HEK293 cells - 32 hour (AID 1224868); note: top concentration of the series differs between compounds; nearly all actives have a fitted effect of over 50% in size
Procedure, shortened: (§2)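 HEK293 cells were seeded at 600 cells/well together with NanoLuc luciferase and cell-permeant prosubstrate, preincubated 5 h at 37 C/5% CO2, then given compound in DMSO by pintool. Luminescence from viable-cell prosubstrate reduction was read repeatedly over 40 h.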

[7] = A CellTox Green Cytotoxicity Assay to monitor cytotoxicity in HEK293 cells - 0 hour (AID 1224869); note: nearly all actives have a fitted effect of over 50% in size
Procedure, shortened: (§3)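 Homogeneous no-lysis format: HEK293 cell suspension mixed with CellTox Green reagent, seeded, incubated 5 h at 37 C/5% CO2, then dosed by pintool with compound in DMSO.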

[8] = qHTS RealTime-Glo MT Cell Viability Assay in HepG2 cells - 40 hour (AID 1224870); note: nearly all actives have a fitted effect of over 50% in size
Procedure, shortened: (§4)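 HepG2 cells (600/well) mixed with RealTime-Glo MT reagent, settled 5 h at 37 C/5% CO2 before compound addition. Nonlytic NanoLuc luminescence from viable-cell prosubstrate reduction read repeatedly during 40 h treatment at 37 C.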

[9] = A CellTox Green Cytotoxicity Assay to monitor cytotoxicity in HEK293 cells - 40 hour (AID 1224871); note: nearly all actives have a fitted effect of over 45% in size
Procedure, shortened: as §3

[10] = qHTS RealTime-Glo MT Cell Viability Assay in HEK293 cells - 16 hour (AID 1224872)
Procedure, shortened: as §2

[11] = qHTS RealTime-Glo MT Cell Viability Assay in HepG2 cells - 8 hour (AID 1224873); note: nearly all actives have a fitted effect of over 55% in size
Procedure, shortened: as §4

[12] = qHTS RealTime-Glo MT Cell Viability Assay in HEK293 cells - 40 hour (AID 1224874); settings: RealTime-Glo luminescence; max response: stronger effect = lower value; note: nearly all actives have a fitted effect of over 50% in size
Procedure, shortened: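 Measured as luminescence from the same continuously cultured HEK293 wells at successive time points (0, 8, 16, 24, 32, 40 h) after compound addition. Reagent present from seeding; dosing at 5 h; incubation 37 C.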

[13] = A CellTox Green Cytotoxicity Assay to monitor cytotoxicity in HEK293 cells - 24 hour (AID 1224875); note: series mostly up to about 77 µM; nearly all actives have a fitted effect of over 45% in size
Procedure, shortened: as §3

[14] = A CellTox Green Cytotoxicity Assay to monitor cytotoxicity in HepG2 cells - 16 hour (AID 1224876); note: nearly all actives have a fitted effect of over 45% in size
Procedure, shortened: (§5)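 Fluorescent DNA-binding dye, 600 HepG2 cells/well, 5 h preincubation then compound in DMSO; same plates read at 0–40 h, 37 C.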

[15] = qHTS RealTime-Glo MT Cell Viability Assay in HepG2 cells - 32 hour (AID 1224877); note: nearly all actives have a fitted effect of over 55% in size
Procedure, shortened: as §1

[16] = A CellTox Green Cytotoxicity Assay to monitor cytotoxicity in HepG2 cells - 24 hour (AID 1224878); note: nearly all actives have a fitted effect of over 45% in size
Procedure, shortened: as §5

[17] = A CellTox Green Cytotoxicity Assay to monitor cytotoxicity in HepG2 cells - 40 hour (AID 1224879); note: nearly all actives have a fitted effect of over 40% in size; note: potency is the fitted concentration of half-maximal effect
Procedure, shortened: as §5

Chain of Thyrotropin receptor (Homo sapiens) (P16473 whole entry, looked up): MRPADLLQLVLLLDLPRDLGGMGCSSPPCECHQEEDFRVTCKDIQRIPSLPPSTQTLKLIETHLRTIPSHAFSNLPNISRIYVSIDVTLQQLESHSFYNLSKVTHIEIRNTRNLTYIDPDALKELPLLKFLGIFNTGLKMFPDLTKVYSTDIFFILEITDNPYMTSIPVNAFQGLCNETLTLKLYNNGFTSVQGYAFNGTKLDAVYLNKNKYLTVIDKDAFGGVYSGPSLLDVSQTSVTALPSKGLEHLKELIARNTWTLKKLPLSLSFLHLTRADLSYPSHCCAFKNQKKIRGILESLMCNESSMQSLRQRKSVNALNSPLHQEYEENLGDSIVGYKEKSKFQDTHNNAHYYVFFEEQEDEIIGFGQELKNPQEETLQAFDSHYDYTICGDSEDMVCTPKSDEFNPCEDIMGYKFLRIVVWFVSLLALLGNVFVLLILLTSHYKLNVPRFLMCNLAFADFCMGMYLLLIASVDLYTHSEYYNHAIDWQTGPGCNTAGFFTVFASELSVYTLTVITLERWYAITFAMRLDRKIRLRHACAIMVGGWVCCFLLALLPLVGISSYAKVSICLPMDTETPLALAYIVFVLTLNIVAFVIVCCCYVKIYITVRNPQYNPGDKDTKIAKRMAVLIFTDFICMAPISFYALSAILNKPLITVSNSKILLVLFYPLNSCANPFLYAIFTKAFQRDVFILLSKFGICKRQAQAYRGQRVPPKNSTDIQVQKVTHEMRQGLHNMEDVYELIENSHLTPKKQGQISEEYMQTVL

Row | Structure (SMILES) | Potency [1] | Potency [2] | outcome [3] | Potency [4] | Potency [5] | Potency [6] | Potency [7] | Potency [8] | Potency [9] | Potency [10] | Potency [11] | max response [12] | Potency [13] | Potency [14] | Potency [15] | Potency [16] | Potency [17]
1 | C/C=C/C=C/C(=O)O | inactive | inactive | inactive | inactive | inactive | inactive | inactive | inactive | inactive | inactive | inactive | 4.62% (inactive) and 7.49% (inactive) | inactive | inactive | inactive | inactive | inactive
2 | O=C(O)CC(O)C(=O)O (centres undefined) | inactive | inactive | inactive | inactive | inactive | inactive | inactive | inactive | inactive | inactive | inactive | -23.9% (inactive) and -4.53% (inactive) and 7.17% (inactive) | inactive | inactive | inactive | inactive | inactive
3 | F[B-](F)(F)F | inactive | inactive | inactive | inactive | inactive | inactive | inactive | inactive | inactive | inactive | inactive | 7.4% (inactive) and 8.65% (inactive) and 0.515% (inactive) | inactive | inactive | inactive | inactive | inactive and 39.5 µM (active)
4 | Oc1ccccc1 | inactive | inactive | inactive | inactive | inactive | inactive | inactive | inactive | inactive | inactive | inactive | 1.54% (inactive) [middle of 5 runs] | inactive | inactive | inactive | inactive | inactive
5 | CC(O)(P(=O)(O)O)P(=O)(O)O | inactive | inactive |  | inactive | inactive | inactive | inactive | inactive | inactive | inactive | inactive | -0.279% (inactive) and 1.56% (inactive) and -3.74% (inactive) | inactive | inactive | inactive | inactive | inactive

Reference: PubChem BioAssay (Tox21)
